Our source for the fold change permeability values is PubChem BioAssay.

The source made the active and inactive calls. Rule as the data show it: active = fold change permeability below about 0.7 or above about 1.3; inactive = in between.

This assay in a line: modulators of brain endothelial barrier permeability, primary screen, cell-based, FITC-avidin fluorescence, HTS (AID 1963498). Also: test concentration not given here. The conditions noted are these: actives lie on both sides.
For `CCCNC(=O)NS(=O)(=O)c1ccc(Cl)cc1`, the fold change permeability is 0.9 (inactive).

`CN(C)C(=O)Oc1cccc([N+](C)(C)C)c1`: the fold change permeability is 0.8 (inactive).

Regarding `COc1ccccc1N1CCN(CCCNc2cc(=O)n(C)c(=O)n2C)CC1`, the fold change permeability is 1.4 (active).

`Cc1cc(C)c(S(=O)(=O)N(CCc2cccc(Br)c2)Cc2ccc(-c3cccc(S(C)(=O)=O)c3)cc2)c(C)c1`: the fold change permeability is 1.8 (active).

In the case of `CC(=O)SCC[N+](C)(C)C`, the fold change permeability was 0.8 (inactive).

As to `COc1cc2c(CCNC(C)=O)c[nH]c2cc1O`, the fold change permeability was 1.1 (inactive).

As for `c1ccc2c(CC3=NCCN3)cccc2c1`, the fold change permeability was 0.9 (inactive).

Take `Cc1cccc(/C=C/c2ccccc2)n1`: the fold change permeability was 1.2 (inactive).

In the case of `N#CC(=C(/N)Sc1ccccc1N)/C(C#N)=C(\N)Sc1ccccc1N`, the fold change permeability is 1.6 (active).

As to `CCN1/C(=C/C(C)=O)Sc2ccc(O)cc21`, the fold change permeability is 1.1 (inactive).

Regarding `CN(C)CCCN1c2ccccc2Sc2ccc(Cl)cc21`, the fold change permeability is 1.1 (inactive).

Regarding `OCCN1CCN(CC/C=C2/c3ccccc3Sc3ccc(C(F)(F)F)cc32)CC1`, the fold change permeability was 1.2 (inactive).

`O=c1ccn([C@@H]2O[C@H](COP(=O)(O)OP(=O)(O)O)[C@@H](O)[C@H]2O)c(=O)[nH]1`: the fold change permeability was 0.8 (inactive).

Take `C[C@]12CC[C@@H]3c4ccc(O)cc4CC[C@H]3[C@@H]1CC[C@@H]2O`: the fold change permeability was 1 (inactive).

Regarding `O=C(O)c1cc(=O)cc(C(=O)O)[nH]1`, the fold change permeability is 0.8 (inactive).

For the molecule `NC(N)=NC(N)=Nc1ccccc1`, the fold change permeability is 0.9 (inactive).

Turning to `O=C(O)/C=C/c1ccc(O)c(O)c1`, the fold change permeability is 0.8 (inactive).

In the case of `CNC1(C)C2CCC(C2)C1(C)C` (centres undefined), the fold change permeability was 0.8 (inactive).

On to `C[n+]1cccc(C(N)=O)c1`, for which the fold change permeability is 0.9 (inactive).

For `Cc1cc(CN)cc(C)c1NC(=O)c1ccc(-c2cc(Cl)ccc2Cl)o1`, the fold change permeability was 1.5 (active).

In the case of `O=c1cc(-c2ccccc2)oc2c(O)c(O)ccc12`, the fold change permeability is 1.5 (active).

For `CNC(=O)c1c(F)cccc1Nc1nc(Nc2cc3c(cc2OC)CCN3C(=O)CN(C)C)nc2[nH]ccc12`, the fold change permeability was 1.6 (active).

On to `N[C@@H](C(=O)N[C@@H]1C(=O)N2C(C(=O)O)=C(Cl)CS[C@H]12)c1ccccc1`, for which the fold change permeability was 0.9 (inactive).

For the molecule `Cc1ccc(C(=O)N(CCCN)C(c2oc3cc(Cl)ccc3c(=O)c2Cc2ccccc2)C(C)C)cc1` (centres undefined), the fold change permeability is 1.6 (active).

As for `CC(C)c1ccc2oc3nc(N)c(C(=O)O)cc3c(=O)c2c1`, the fold change permeability is 1 (inactive).

For `CC[C@H]1OC(=O)[C@H](C)C(=O)[C@H](C)[C@@H](O[C@@H]2O[C@H](C)C[C@H](N(C)C)[C@H]2O)[C@](C)(OC)C[C@@H](C)C(=O)[C@H](C)[C@H]2N(CCCCn3cnc(-c4cccnc4)c3)C(=O)O[C@]12C`, the fold change permeability was 0.7 (active).

On to `O=C(O)/C=C\C(=O)Nc1ccc(Oc2cccc(Oc3ccc(NC(=O)/C=C\C(=O)O)cc3)c2)cc1`, for which the fold change permeability is 0.9 (inactive).

As for `CC(=O)N[C@H]1[C@H]([C@H](O)[C@H](O)CO)OC(C(=O)O)=C[C@@H]1N=C(N)N`, the fold change permeability was 0.9 (inactive).

On to `N=C(N)N1CCc2ccccc2C1`, for which the fold change permeability is 1.3 (active).

In the case of `Clc1ccc2c(c1)C(N1CCNCC1)=Nc1ccccc1O2`, the fold change permeability is 1.2 (inactive).

Consider `O=C(c1ccc(Br)cc1)N1CC2C3CCC(O3)C2C1` (centres undefined), for which the fold change permeability is 1.2 (inactive).

On to `C[C@]12C=CC(=O)C=C1CC[C@H]1[C@@H]3C[C@@H](O)[C@](O)(C(=O)CO)[C@@]3(C)C[C@H](O)[C@@]12F`, for which the fold change permeability was 1.4 (active).

For `O=c1[nH]cnc2[nH]ncc12`, the fold change permeability is 1 (inactive).

Take `CCCOC(=O)c1c(-c2ccccc2)nc(CC)c(C(=O)SCC)c1CCC`: the fold change permeability is 1.5 (active).

In the case of `O=[N+]([O-])c1ccc(CSc2ncnc3c2ncn3[C@@H]2O[C@H](CO)[C@@H](O)[C@H]2O)cc1`, the fold change permeability is 0.8 (inactive).

`O=c1onc2cnc3ccccc3n12`: the fold change permeability is 1.1 (inactive).

As to `COc1cc2nc(N(C)CCCNC(=O)C3CCCO3)nc(N)c2cc1OC` (centres undefined), the fold change permeability is 1 (inactive).

Consider `N[C@@H](Cc1cnc[nH]1)C(=O)O`, for which the fold change permeability was 0.9 (inactive).

With `N[C@@H](Cc1ccc(O)c(O)c1)C(=O)O`, the fold change permeability was 0.8 (inactive).
